From PubChem BioAssay
tim23-1 inh = growth inhibitors of tim23-1 mutant yeast, primary screen, luminescence, uHTS; S. cerevisiae tim23-1 growth, BacTiter-Glo luminescence, 24 h; inhibition, % at 20 µM; 1.3% of 330,000 active;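 active = growth inhibition of the mutant yeast at or above 50%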;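 also: temperature-sensitive mutant grown at 25 °C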
NLRP3 yeast inh = NALP3 inflammasome inhibitors in reconstituted yeast, primary screen, luminescence, uHTS; Yeast reconstituted NLRP3/ASC/caspase-1, beta-gal luminescence, 24 h; inhibition, % at 10 µM; 0.39% of 330,000 active;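 active = inhibition of 50% or more; inactive = inhibition below 50%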
tim10-1 inh = growth inhibitors of tim10-1 mutant yeast, primary screen, luminescence, uHTS. S. cerevisiae tim10-1 ts strain growth, BacTiter-Glo, 24 h. inhibition, % at 20 µM. 2.2% of 330,000 active. AID 463190, 2010;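 active = inhibition of at least 40%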;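 also: mutant grown at 25 °C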
V-ATPase pH = regulators of yeast V-ATPase proton pumping, primary screen, pHLuorin cytosolic pH fluorescence; response, % at 10 µM; S. cerevisiae; 0.37% of 350,000 active; in the data active = response mostly above about 7.3%, no sharp cut-off; inactive = mostly below about 5.4%; also: actives read high
NALP1 yeast inh = NALP1 inflammasome inhibitors in reconstituted yeast, colorimetric, S. cerevisiae, triplicate retest. S. cerevisiae NALP1/ASC/caspase-1 growth, X-gal OD620, 72 h. 0.61% of 280,000 active. inhibition, % at 10 µM; in the data active = inhibition mostly above about 24%, no sharp cut-off; inactive = mostly below about 32%
TIM10 inh = growth inhibitors of isogenic TIM10 control yeast, primary screen, counter-screen for tim10-1 yeast inhibitor project, luminescence, uHTS. S. cerevisiae TIM10 strain growth, BacTiter-Glo luminescence, 24 h. inhibition, % at 10 µM. 1.4% of 330,000 active;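 active = inhibition of 40% or more at the single tested concentration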;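 also: wild-type TIM10 isogenic control strain grown at permissive 25 °C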
tim23-1 confirm = tim23-1 mutant yeast growth inhibitors, confirmation, luminescence, single concentration | inhibition, % at 20 µM | 83% of 4,400 active | AID 463218, 2010 | shares compounds with tim23-1 inh | S. cerevisiae tim23-1 growth, BacTiter-Glo luminescence, 24 h;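 active = inhibition above about 39% in either of two replicate wells at 20 µM, limit read from the data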;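 also: temperature-sensitive tim23-1 mutant grown at 25 °C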
Of the large screens only hits and unclear results are named; the others gave an inactive call (follow-up assays come after a bar, where shown). Most compounds without a hit are left out; they make up all but 4.2% or so of the library.

O=C(/C(=C/O)N=Nc1ccc(Cl)cc1)c1ccncc1	tim23-1 inh 62.4 | tim23-1 confirm 57.3
Oc1c(C(Nc2cccc(C(F)(F)F)c2)c2ccncc2)ccc2cccnc12 (stereo not drawn)	tim23-1 inh 59 | tim23-1 confirm 56
COc1ccc(C)cc1NC(=O)c1sc2ncn(CC(=O)N3CCCCC3)c(=O)c2c1C	none
CCNC(=O)CSc1nnc(CN2CCCCCC2=O)n1-c1ccccn1	none
Cc1ccc(C2(c3ccc(C)cc3)CC2C(=O)Nc2ccc([N+](=O)[O-])cc2O)cc1 (stereo not drawn)	tim23-1 inh 50.4 | tim23-1 confirm inactive
CN(C)S(=O)(=O)Nc1ccc(Cc2ccncc2)cc1	none (no result: tim23-1 inh, NLRP3 yeast inh, tim10-1 inh, NALP1 yeast inh, TIM10 inh)
COc1ccc(C(=O)O/N=C(\N)c2ccc(OC)c(OC)c2)c(OC)c1	none
Cc1ccc(S(=O)(=O)NCc2csc(-c3cccs3)n2)cc1	tim23-1 inh 59 (no result: NALP1 yeast inh) | tim23-1 confirm 43
CC(C)NC(=S)N/N=C/c1c[nH]c2ccccc12	tim23-1 inh 56 | tim23-1 confirm 40
O=C(Cc1ccccc1)c1ccc(O)cc1O	none (no result: tim23-1 inh, NLRP3 yeast inh, tim10-1 inh, NALP1 yeast inh, TIM10 inh)
O=C(/C=C/c1ccc2c(c1)OCO2)c1ccc(F)cc1	none
CCOC(=O)c1c(-c2ccccc2)csc1NC(=O)CCN1C(=O)c2ccccc2C1=O	none
CCN1CCN(c2cc(-c3ccccc3)nc3cc(-c4cccc(F)c4)nn23)CC1	tim23-1 inh 53 | tim23-1 confirm inactive
CC1CCN(C(=O)COC(=O)Cc2ccc(Br)cc2)CC1	none
O=C(N/N=C/c1cccc(Oc2ccccc2)c1)c1ccccc1F	tim23-1 inh 50.3 | tim23-1 confirm 46.1
COc1ccc(NC(=O)CN(C)C(=O)C2CCCO2)cc1 (stereo not drawn)	none (no result: NALP1 yeast inh)
Cc1ccc(C(=O)/C=C/c2ccc3c(c2)OCO3)o1	none
CCOC(=O)Nc1ccc(C(=O)/C=C/c2ccccc2)cc1	tim23-1 inh 58 | tim23-1 confirm inactive
CC(C)N(Cc1ccccc1)S(=O)(=O)N(C)C	tim23-1 inh 76 | tim23-1 confirm inactive
COc1ccc(C(=O)Oc2cccc3cccnc23)cc1[N+](=O)[O-]	none
NS(=O)(=O)c1ccc(CCNC(=O)CCNC(=O)c2ccco2)cc1	none
CCc1nnc(NS(=O)(=O)c2ccc(NC(=S)NC(=O)/C=C/c3ccc(C(C)C)cc3)cc2)s1	tim23-1 inh 52 | tim23-1 confirm 55
COc1ccc(S(=O)(=O)n2cccc2)cc1	none (no result: NALP1 yeast inh)
O=C(N/N=C/c1cc([N+](=O)[O-])ccc1O)C12CC3CC(CC(C3)C1)C2	none
CN(CC(=O)Nc1n[nH]c(=S)s1)S(=O)(=O)c1cccc2cccnc12	none
Cc1cccc(/C(N)=N/OC(=O)COc2ccccc2Cl)c1	none (no result: tim23-1 inh, NLRP3 yeast inh, tim10-1 inh, TIM10 inh)
COc1ccccc1[C@H]1C(c2ccc(F)cc2)=NN(c2ccccc2)[C@@H]1CO	tim23-1 inh 55 (no result: NLRP3 yeast inh, NALP1 yeast inh) | tim23-1 confirm inactive
O=C1NC(c2ccc(Br)cc2)=N/C1=C/c1ccco1	none
COc1ccc(NC(=O)Nc2nc3c(s2)CCCC3)cc1	tim23-1 inh 63 | tim23-1 confirm 50
CCc1ccc2c(Cl)c(C(=O)N/N=C/c3c[nH]c4ccccc34)sc2c1	tim23-1 inh 52 | tim23-1 confirm 39
COc1cc(OC)cc(C(=O)N[C@H](C(=O)Nc2cc(F)ccc2C)C(C)C)c1	none
CCn1cc(C(=O)NN)c(=O)c2cc(F)c(N3CCCCC3)cc21	tim23-1 inh 50.7 | tim23-1 confirm inactive
C[n+]1c2n(c3ccccc31)N=C(c1ccccc1)CS2	none
COc1ccc(-c2csc(NC(=O)CSc3nc(C)nc4sc(C(=O)O)c(C)c34)n2)cc1	none
O=C(CCl)Nc1cn(-c2ccccc2)nc1-c1ccc(F)cc1	tim23-1 inh 60.6 | tim23-1 confirm inactive
CCOC(=O)c1sc(N(Cc2ccccc2)C(=O)CCl)nc1C	tim23-1 inh 62 | tim23-1 confirm 48
C=CCn1c(SCc2cc(=O)n3ccsc3n2)nc2cc(Cl)ccc2c1=O	tim23-1 inh 55.4 | tim23-1 confirm 58.5
Cc1ccc(S(=O)(=O)N[C@@H](Cc2ccccc2)C(=O)CCl)cc1	tim23-1 inh 69 | tim23-1 confirm 48
COc1ccccc1Nc1nc(N)nc(CSC(=S)N2CCC(C)CC2)n1	tim23-1 inh 50 | tim23-1 confirm inactive
C[C@@H]1CN([C@H](C)CO)C(=O)c2cc(Br)cnc2O[C@@H]1CN(C)C(=O)NC1CCCC1	none (no result: tim23-1 inh, NLRP3 yeast inh, tim10-1 inh, NALP1 yeast inh, TIM10 inh)
CC1CC(C)CN(CCCNS(=O)(=O)c2ccc3c(c2)oc(=O)n3C)C1 (stereo not drawn)	none
CN(C)CCC(=O)c1ccc2c(c1)OCO2	none
CCCCCc1ccc(OCCCC[n+]2ccc(C)cc2)c(CCCCC)c1	tim23-1 inh 53 | tim23-1 confirm inactive
COc1ccc(N2CCN(CCC(=O)c3ccc4ccccc4c3)CC2)cc1	tim23-1 inh 69 | tim23-1 confirm 57
O=C(NC(=S)Nc1ccccc1N1CCOCC1)c1ccc(Br)cc1	tim23-1 inh 55 | tim23-1 confirm 54
C=CCn1c(SCc2cc(=O)n3ccsc3n2)nc2ccccc2c1=O	tim23-1 inh 51.3 | tim23-1 confirm 56.1
CC(=O)Oc1ccc2occ(-c3ccccc3)c2c1	none
Cc1noc2ncnc(Oc3ccc4ccccc4c3)c12	none
CCCCNc1nnc(CCn2nc(C)c(Br)c2C)s1	none
Cc1sc(NC(=O)c2cccs2)c(C(N)=O)c1C	tim23-1 inh 50.8 | tim23-1 confirm 67.3
CCC(=O)N(C)/C=C1\Sc2ccccc2C1=O	tim23-1 inh 53 | tim23-1 confirm inactive
C[C@@H]1C(c2ccccc2)=NN(c2ccccc2)[C@H]1C(=O)N1CCOC1=O	tim23-1 inh 54 (no result: NLRP3 yeast inh, NALP1 yeast inh) | tim23-1 confirm inactive
N#CCCN(Cc1cccnc1)C(=S)NC1CC2C=CC1C2 (stereo not drawn)	none
c1cncc(CNc2ncnc3sc4c(c23)CCCC4)c1	none
COc1cc(OC)c(NC2c3ccccc3C(=O)N2c2cc(C)ccn2)cc1Cl (stereo not drawn)	tim23-1 inh 52 | tim23-1 confirm 42
COc1ccc(CC2=CC(=O)c3ccccc3C2=O)cc1	tim23-1 inh 66 | tim23-1 confirm 75
CCCSCCCNC(=O)c1ccc(NC(=O)C2=CSCCO2)cc1	none
Cc1[nH]c2c(Br)cccc2c1[C@H]1[C@@H](CC#N)C1(C)C	tim23-1 inh 51 | tim23-1 confirm 46
Oc1ccc(/C=N/Nc2cccc3cccnc23)c(O)c1	tim23-1 inh 58.1 | tim23-1 confirm 57.2
